# According to the supplement of paper PMC10646978:
# ± gives the standard deviation.
# How the values were obtained:
# Conditions in all cases: modulator concentration 10 µM
# [1] = system: RAW-Dual (murine macrophage reporter line); assay: NF-kB reporter (SEAP) activity fold change vs agonist alone; higher = enhanced NF-kB activity
# Outline: (§1)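 RAW-Dual murine macrophage reporter cells were plated at 50 000 per well in 384-well plates, pin-transferred compound to 10 μM final, and pre-incubated for 1 hour at 37 °C before a PRR agonist was added and the cells incubated overnight. NF-κB activity was read from supernatant SEAP with QUANTI-Blue at 620 nm absorbance, and IRF activity from Lucia luciferase with QUANTI-Luc by luminescence. Each signal was expressed as fold change by dividing by the mean agonist-only control on the same plate. Two replicate plates were averaged, with errors obtained by propagation.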
# [2] = system: RAW-Dual (murine macrophage reporter line); assay: IRF reporter (Lucia luciferase) activity fold change vs agonist alone; higher = enhanced IRF activity
# Outline: as §1
# [3] = system: RAW-Dual (murine macrophage reporter line); assay: viability score (confluency relative to resting cells, overnight) (fraction); higher = more viable, active = viable (0.7 or more)
# Outline: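 Confluency was the readout: RAW-Dual macrophages were imaged with IncuCyte after an overnight exposure to compound at 10 μM final. IncuCyte software produced two masks over all imaged wells. The viability score expresses confluency against resting cells, and both masks had to exceed 70% of resting cells for a compound to meet the cutoff.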
# [4] = agonist: CpG ODN 1826 0.5 ug/mL
Structure (SMILES),"NF-kB reporter [1, 4]",NF-kB reporter ([1]; agonist: LPS 0.1 ug/mL),NF-kB reporter ([1]; agonist: MPLA […]),IRF reporter ([2]; agonist: 3'3'-cGAMP 10 ug/mL),IRF reporter ([2]; agonist: LPS 0.1 ug/mL),IRF reporter ([2]; agonist: MPLA […]),viability score [3]
CC(=O)N[C@H]1[C@H]([C@H](O)[C@H](O)CO)OC(C(=O)O)=C[C@@H]1NC(=N)N,1.12 ± 0.27,0.945 ± 0.12,1.02 ± 0.066,0.919 ± 0.04,1.3 ± 0.24,1.08 ± 0.12,1.01 (active)
Cl.N=C(N)NCCC[C@H](N)C(=O)O,1.12 ± 0.27,0.995 ± 0.08,1.03 ± 0.081,0.896 ± 0.036,1.38 ± 0.15,1.2 ± 0.23,1.01 (active)
CC(c1ccccc1)c1nnc(NC(=O)c2ccco2)s1 (stereo unspecified),0.853 ± 0.29,1.12 ± 0.12,1.04 ± 0.1,0.906 ± 0.027,1.13 ± 0.23,1.3 ± 0.32,0.968 (active)
OC(CNC1CCCCC1)Cn1c2ccc(Cl)cc2c2cc(Cl)ccc21 (stereo unspecified),0.137 ± 0.03,0.219 ± 0.037,0.613 ± 0.042,0.11 ± 0.058,0.302 ± 0.018,0.436 ± 0.12,0.0501 (inactive)
COC(=O)c1ccc(-n2nnnc2SCC(=O)Nc2ccc(C)c(C)c2)cc1,0.529 ± 0.32,0.897 ± 0.057,0.98 ± 0.085,0.849 ± 0.063,1.14 ± 0.077,1.19 ± 0.15,1.02 (active)
CN1CCN(c2ccc(-c3cccc(NC(=O)c4ccc5ccccc5c4)c3)nn2)CC1,0.162 ± 0.0099,0.745 ± 0.15,0.301 ± 0.11,0.664 ± 0.041,1.88 ± 0.75,1.85 ± 0.26,0.171 (inactive)
CC(C)(O)CNc1nc(Nc2ccnc(C(F)(F)F)c2)nc(-c2cccc(C(F)(F)F)n2)n1,1.13 ± 0.37,1.19 ± 0.079,1.12 ± 0.087,1.01 ± 0.053,1.3 ± 0.19,1.54 ± 0.15,0.999 (active)
Cc1cnc2c(c1NCCCO)c(=O)n(C)c(=O)n2C,1.1 ± 0.1,1.01 ± 0.088,1.02 ± 0.027,0.881 ± 0.04,0.947 ± 0.11,0.887 ± 0.21,0.995 (active)
CCOC(=O)c1ccccc1NC(=O)CN(c1cc(C)ccc1OC)S(C)(=O)=O,1.05 ± 0.097,1.03 ± 0.068,0.994 ± 0.047,1.01 ± 0.21,1.05 ± 0.11,1 ± 0.2,1 (active)
Cc1cc(=O)n2c(-c3cccc(NC(=O)C4CCCO4)c3)csc2n1 (stereo unspecified),1.25 ± 0.072,1.04 ± 0.089,1.01 ± 0.037,0.973 ± 0.093,1.04 ± 0.11,0.936 ± 0.18,0.999 (active)
CCOC(=O)N1CCC(=C2c3ccc(Cl)cc3CCc3cccnc32)CC1,1.07 ± 0.24,1.09 ± 0.21,0.953 ± 0.053,0.725 ± 0.04,1.06 ± 0.097,1.33 ± 0.29,0.989 (active)
Cc1cc(C)n2nc(C(=O)NN=Cc3ccc(N(C)C)cc3)nc2n1,1.1 ± 0.069,1.09 ± 0.067,0.934 ± 0.084,0.996 ± 0.033,1.37 ± 0.11,1.3 ± 0.25,1.01 (active)
CCCCN(CCCC)CC(=O)Nc1c2c(nc3ccccc13)CCC2.O=C(O)C(=O)O,0.63 ± 0.035,1.1 ± 0.067,1.15 ± 0.068,1.38 ± 0.053,1.98 ± 0.13,0.98 ± 0.15,0.308 (inactive)
